A short description of the assay: chemical genetic growth profiling, strain panel (AID 1159580).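 Note: tested at 20 µM; growth read once vehicle control cultures reached saturation at 30 °C; 1 = growth at the plate median or of vehicle wells; lower values mean less growth of the strain.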 The following applies: growth OD.
The mark [1] stands for this setting: S. cerevisiae deletion strains, locus YAL013W, strain DEP1, stronger effect = lower value.
Setting [2] is: S. cerevisiae deletion strains, locus YBR229C, strain ROT2, stronger effect = lower value.
Where [3] appears, read: S. cerevisiae deletion strains, locus YDL101C, strain DUN1, stronger effect = lower value.
Where [4] appears, read: S. cerevisiae deletion strains, locus YDR150W, strain NUM1, stronger effect = lower value.
Where [5] appears, read: S. cerevisiae deletion strains, locus YEL061C, strain CIN8, stronger effect = lower value.
[6] abbreviates: S. cerevisiae deletion strains, locus YGR078C, strain PAC10, stronger effect = lower value.
The mark [7] stands for this setting: S. cerevisiae deletion strains, locus YHR030C, strain SLT2, stronger effect = lower value.
Setting [8] is: S. cerevisiae deletion strains, locus YHR087W, strain rtc3, stronger effect = lower value.
[9] abbreviates: S. cerevisiae deletion strains, locus YJR043C, strain POL32, stronger effect = lower value.
The mark [10] stands for this setting: S. cerevisiae deletion strains, locus YJR075W, strain HOC1, stronger effect = lower value.
Where [11] appears, read: S. cerevisiae deletion strains, locus YLR039C, strain RIC1, stronger effect = lower value.
Setting [12] is: S. cerevisiae deletion strains, locus YLR058C, strain SHM2 (second series), stronger effect = lower value.
Setting [13] is: S. cerevisiae deletion strains, locus YLR085C, strain ARP6, stronger effect = lower value.
Setting [14] is: S. cerevisiae deletion strains, locus YLR262C, strain YPT6, stronger effect = lower value.
[15] abbreviates: S. cerevisiae deletion strains, locus YML094W, strain GIM5, stronger effect = lower value.
Setting [16] is: S. cerevisiae deletion strains, locus YMR219W, strain ESC1, stronger effect = lower value.
[17] abbreviates: S. cerevisiae deletion strains, locus YNL128W, strain TEP1, stronger effect = lower value.
Where [18] appears, read: S. cerevisiae deletion strains, locus YNL153C, strain GIM3, stronger effect = lower value.
Where [19] appears, read: S. cerevisiae deletion strains, locus YNL298W, strain CLA4 (second series), stronger effect = lower value.
[20] abbreviates: S. cerevisiae deletion strains, locus YNL322C, strain KRE1, stronger effect = lower value.
Setting [21] is: S. cerevisiae deletion strains, locus YNR030W, strain Alg12, stronger effect = lower value.
Where [22] appears, read: S. cerevisiae deletion strains, locus YPL055C, strain LGE1, stronger effect = lower value.
[23] abbreviates: S. cerevisiae deletion strains, locus YPL241C, strain CIN2, stronger effect = lower value.
Where [24] appears, read: S. cerevisiae deletion strains, locus YPR135W, strain CTF4, stronger effect = lower value.

Structures are written as SMILES. Among all 5,500 compounds or so, about 2,000 (36%) were called active. Inconclusive results (about 18%) are left out. The list shows a part of the results. Values without a mark were called inactive. Cut-off read from the data, not from the text of the source: active = normalized growth mostly below about 0.91 (no sharp cut-off); inconclusive = no clear call, values can overlap the other calls; inactive = mostly above about 0.92.

With `O=C(Nc1ccc(Cl)c(Cl)c1)c1ccccc1`, the normalized growth by setting is: under setting [1], 0.885 (active); under setting [2], 0.892 (active); under setting [3], 0.931; under setting [4], 0.889; under setting [5], 0.813 (active); under setting [6], 0.84 (active). The normalized growth runs as follows: under setting [7], 0.579 (active); under setting [8], 0.846 (active); under setting [9], 0.906 (active); under setting [10], 0.771 (active); under setting [11], 0.271 (active); under setting [12], 0.876 (active). Also, the normalized growth is 0.504 (active) under setting [13]; 0.318 (active) under setting [14]; 0.797 (active) under setting [15]; 0.895 (active) under setting [16]; 0.453 (active) (S. cerevisiae deletion strains, locus YMR307W, strain GAS1, stronger effect = lower value); 0.933 under setting [17]. The normalized growth under setting [18] was 0.942; the normalized growth under setting [19] was 0.747 (active); the normalized growth under setting [20] was 0.8 (active); the normalized growth under setting [21] is 0.761 (active); the normalized growth under setting [22] is 0.754 (active); the normalized growth under setting [23] was 0.754 (active). The normalized growth was 0.406 (active) under setting [24] and 0.908 (active) (S. cerevisiae strains, strain wild type, stronger effect = lower value).
Turning to `O=P(O)(O)C(O)(Cc1cccnc1)P(=O)(O)O`, the normalized growth under setting [7] was 0.969; the normalized growth (S. cerevisiae deletion strains, locus YHR079C, strain IRE1, stronger effect = lower value) is 0.963; the normalized growth (S. cerevisiae deletion strains, locus YJL095W, strain BCK1, stronger effect = lower value) was 0.969; the normalized growth (S. cerevisiae deletion strains, locus YJR066W, strain TOR1, stronger effect = lower value) is 0.936; the normalized growth (S. cerevisiae deletion strains, locus YLR113W, strain HOG1, stronger effect = lower value) is 0.919; the normalized growth (S. cerevisiae deletion strains, locus YNL183C, strain NPR1, stronger effect = lower value) was 0.897. Moreover, the normalized growth is 0.966 (S. cerevisiae deletion strains, locus YOR231W, strain MKK1, stronger effect = lower value) and 0.933 (S. cerevisiae deletion strains, locus YPL256C, strain CLN2, stronger effect = lower value).
Turning to `S=C(NCc1cccnc1)Nc1ccccc1Cl`, the normalized growth under setting [1] was 0.987; the normalized growth under setting [2] is 1; the normalized growth (S. cerevisiae deletion strains, locus YCL061C, strain MRC1, stronger effect = lower value) was 0.988; the normalized growth under setting [3] was 0.989; the normalized growth under setting [4] is 0.953; the normalized growth under setting [5] is 0.975. Also, the normalized growth was 0.989 under setting [6]; 0.991 (S. cerevisiae deletion strains, locus YGR229C, strain SMI1, stronger effect = lower value); 0.538 (active) under setting [7]; 1.01 under setting [8]; 0.984 under setting [9]; 1.02 under setting [10]. The normalized growth under setting [11] is 0.939; the normalized growth under setting [12] was 0.987; the normalized growth under setting [13] was 0.584 (active); the normalized growth under setting [14] was 0.982; the normalized growth under setting [15] was 0.953; the normalized growth under setting [16] was 0.992. For the same compound, the normalized growth by setting is: (S. cerevisiae deletion strains, locus YMR263W, strain SAP30, stronger effect = lower value) 0.968; under setting [17], 0.994; under setting [18], 0.98; under setting [19], 0.959; under setting [20], 1; under setting [21], 0.987. The normalized growth reads like this: (S. cerevisiae deletion strains, locus YOL006C, strain TOP1, stronger effect = lower value) 1; under setting [22], 0.961; under setting [23], 0.97; under setting [24], 0.745.

(Values after PubChem BioAssay AID1159580 (chemical genetic matrix, 2015).)
